A short description of assay [1]: ATG_DR4_LXR_CIS: Attagene CIS-FACTORIAL HepG2 Assay for human Liver X Receptor (LXR), DR4 submotif (AID 2282929). The note with it: HepG2 Attagene DR4 cis-reporter, mRNA transcription; actives raise or lower the signal. In a few lines: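 HepG2 cells transiently transfected with cis-promoter-driven multiplexed reporter units (DR4 element) were dosed for 24 h. Reporter mRNA was quantified by RT-PCR, fluorescent primer extension, HpaI digestion and capillary electrophoresis; bidirectional fitting versus DMSO baseline.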

Assay [2] has as its target Aryl hydrocarbon receptor (Homo sapiens) (UniProt P35869). The assay is described as follows: ATG_Ahr_CIS: Attagene CIS-FACTORIAL HepG2 Assay for human Aryl Hydrocarbon Receptor (Ahr) (AID 2282930). The note with it: HepG2 AhR cis-factorial reporter transcription; actives raise or lower the signal. In a few lines: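 Read-out: reporter mRNA quantified by RT-PCR with fluorescent primer extension and capillary electrophoresis. Human HepG2 liver cells carried transfected cis-promoter reporter units and were exposed to chemical for 24 h; gain or loss fitted relative to DMSO.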

Assay [3] is described as follows: ATG_AP_1_CIS: Attagene CIS-FACTORIAL HepG2 Assay for human Activator Protein 1 (AP-1) (AID 2282931). The note with it: HepG2 Attagene cis-factorial AP-1 reporter mRNA; actives raise or lower the signal. The procedure, abridged: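 HepG2 cells transiently transfected with cis-element-driven multiplex reporter units; 24 h compound exposure. Reporter mRNA quantified by RT-PCR, FAM-labelled fragments resolved by capillary electrophoresis; bidirectional fit versus DMSO baseline.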

The nature of assay [4]: ATG_AP_2_CIS: Attagene CIS-FACTORIAL HepG2 Assay for human Activator Protein 2 (AP-2) (AID 2282932). The note with it: HepG2 AP-2 cis-reporter, Attagene transcription factor profiling; actives raise or lower the signal. The procedure, abridged: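 HepG2 cells transiently transfected with cis-element reporter units and exposed for 24 h. Reporter mRNA measured by RT-PCR, FAM labelling, HpaI digestion and capillary electrophoresis. Changes in either direction fitted relative to DMSO.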

A short description of assay [5]: ATG_BRE_CIS: Attagene CIS-FACTORIAL HepG2 Assay for human Bone Morphogenetic Protein (BMP) Response Element (BRE) (AID 2282933). The note with it: HepG2 BMP response element reporter, Attagene transcription factor profiling; actives raise or lower the signal. In a few lines:
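Gain- or loss-of-signal was derived by bidirectional fitting against DMSO controls. The signal came from reporter mRNA, measured by RT-PCR and capillary electrophoresis, in HepG2 cells transiently carrying multiple reporter units and dosed for 24 h.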

Assay [6] addresses Retinoic acid receptor alpha (Homo sapiens) (UniProt P10276). The assay is described as follows: ATG_DR5_RAR_CIS: Attagene CIS-FACTORIAL HepG2 Assay for human Retinoic Acid Receptor Alpha (RARE), DR5 submotif (AID 2282934). The note with it: HepG2 Attagene cis-factorial RARE DR5 reporter, mRNA; actives raise or lower the signal. The procedure, abridged:
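Read-out: DR5-driven reporter transcript measured by RT-PCR, 6-FAM primer extension, HpaI digest and capillary electrophoresis. Human HepG2 liver cells carry transiently transfected cis-element reporter constructs; dosing lasts 24 h. Gain or loss of signal fitted against DMSO baseline.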

Assay [7] can be described thus: ATG_E_Box_CIS: Attagene CIS-FACTORIAL HepG2 Assay for human Enhancer Box (E-box) (AID 2282936). The note with it: HepG2 E-box cis-reporter transcription, actives raise or lower the signal. The procedure, abridged: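 HepG2 cells transiently transfected with multiplexed cis-element reporter units, dosed 24 h; reporter mRNA quantified by RT-PCR, 6-FAM labelling, HpaI digestion and capillary electrophoresis. E-box (USF1) signal fitted bidirectionally vs DMSO.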

The nature of assay [8]: ATG_M_61_CIS: Attagene CIS-FACTORIAL HepG2 Assay for M61 Transcription Factor (Internal Marker) (AID 2282937). The note with it: HepG2 Attagene CIS-FACTORIAL M61 internal marker reporter; actives raise or lower the signal. The procedure, abridged: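 HepG2 cells transiently transfected with cis-element-driven multiple reporter transcription units, dosed for 24 h. Reporter mRNA measured by RT-PCR, 6-FAM primer-extension labelling, HpaI digestion and capillary electrophoresis; bidirectional fit versus DMSO baseline.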

Assay [9] is described as follows: ATG_EGR_CIS: Attagene CIS-FACTORIAL HepG2 Assay for human Early Growth Response 1 (EGR1) (AID 2282938). The note with it: HepG2 Attagene CIS-FACTORIAL EGR reporter mRNA; actives raise or lower the signal. The procedure, abridged: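 HepG2 cells transiently transfected with cis-promoter-driven multiplexed reporter transcription units; reporter mRNA measured 24 h after compound dosing by RT-PCR, 6-FAM primer extension, HpaI digestion and capillary electrophoresis. Bidirectional fit versus DMSO baseline.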

The nature of assay [10]: ATG_M_19_CIS: Attagene CIS-FACTORIAL HepG2 Assay for M19 Transcription Factor (Internal Marker) (AID 2282939). The note with it: HepG2 Attagene CIS-FACTORIAL M19 internal marker reporter; actives raise or lower the signal. In a few lines:
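Following a 24 h exposure, RNA from transfected HepG2 cells was reverse-transcribed, PCR-amplified with reporter-specific primers, end-labelled with 6-FAM and HpaI-digested before capillary separation. Values represent gain or loss versus DMSO.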

A short description of assay [11]: ATG_Ets_CIS: Attagene CIS-FACTORIAL HepG2 Assay for human Erythroblast Transformation Specific (ETS) (AID 2282941). The note with it: HepG2 ETS cis-reporter transcription, actives raise or lower the signal. The procedure, abridged: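 HepG2 cells transiently transfected with cis-promoter reporter transcription units were dosed for 24 h; reporter mRNA was measured by RT-PCR, 6-FAM primer extension, HpaI digestion and capillary electrophoresis, with bidirectional fitting against DMSO baseline.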

The target in assay [12] is Hepatocyte nuclear factor 3-beta (Homo sapiens) (UniProt Q9Y261). Nature of the assay: ATG_FoxA2_CIS: Attagene CIS-FACTORIAL HepG2 Assay for human Forkhead box A2 (FOXA2) (AID 2282942). The note with it: HepG2 cis-reporter transcription factor activity, 24 h; actives raise or lower the signal. The procedure, abridged:
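HepG2 cells transiently transfected with multiple cis-regulated reporter transcription units, dosed for 24 h. Reporter mRNA measured by RT-PCR, 6-FAM labelling, HpaI digestion and capillary electrophoresis; bidirectional fitting against DMSO baseline.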

Assay [13] can be described thus: ATG_FoxO_CIS: Attagene CIS-FACTORIAL HepG2 Assay for human Forkhead box O (FoxO) (AID 2282943). The note with it: HepG2 Attagene cis-reporter, FoxO element, mRNA; actives raise or lower the signal. In a few lines: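 Read-out: fluorescence of 6-FAM-labelled reporter cDNA fragments resolved by capillary electrophoresis. Transiently transfected HepG2 cells were dosed for 24 h; activity fitted in both directions relative to DMSO controls.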

Assay [14] can be described thus: ATG_GATA_CIS: Attagene CIS-FACTORIAL HepG2 Assay for human GATA Binding Protein (AID 2282944). The note with it: HepG2 GATA cis-element reporter, Attagene multiplex mRNA; actives raise or lower the signal. The procedure, abridged: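 DMSO serves as negative control and baseline for bidirectional fitting of reporter mRNA changes. HepG2 cells bearing transiently transfected cis-promoter reporters were exposed 24 h; transcripts detected via RT-PCR and capillary electrophoresis.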

Assay [15] can be described thus: ATG_GLI_CIS: Attagene CIS-FACTORIAL HepG2 Assay for human Zinc Finger Protein GLI1 (AID 2282945). The note with it: HepG2, Attagene cis-factorial reporter mRNA, GLI element; actives raise or lower the signal. In a few lines:
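Transiently transfected HepG2 cells report endogenous transcription factor activity via cis-element-driven reporter units. After 24 h compound exposure, reporter mRNA was measured by RT-PCR with capillary electrophoresis; bidirectional fitting against DMSO baseline.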

A short description of assay [16]: ATG_GRE_CIS: Attagene CIS-FACTORIAL HepG2 Assay for human Glucocorticoid Response Elements (GRE) (AID 2282947). The note with it: HepG2 GRE cis-reporter, Attagene multiplex mRNA; actives raise or lower the signal. The procedure, abridged:
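Transiently transfected HepG2 cells carrying GRE cis-reporter units (endogenous TF activity) dosed 24 h; reporter mRNA quantified by RT-PCR, 6-FAM labelling, HpaI digestion and capillary electrophoresis. Bidirectional fit versus DMSO baseline.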

Assay [17] in a line: ATG_ISRE_CIS: Attagene CIS-FACTORIAL HepG2 Assay for human Interferon Regulatory Factor 1 (IRF1) binding to an Interferon-Stimulated Response Element (ISRE) (AID 2282948). The note with it: HepG2 ISRE cis-reporter (Attagene), mRNA transcription readout; actives raise or lower the signal. In a few lines: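 HepG2 cells transiently transfected with multiplexed cis-promoter reporter units; after 24 h compound exposure, reporter mRNA quantified by RT-PCR, FAM labelling, HpaI digestion and capillary electrophoresis. Bidirectional fit versus DMSO baseline.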

In assay [18] the target is Transcription factor E2F1 (Homo sapiens) (UniProt Q01094). Nature of the assay: ATG_E2F_CIS: Attagene CIS-FACTORIAL HepG2 Assay for human E2F Transcription Factor 1 (AID 2282935). The note with it: HepG2 Attagene cis-reporter, E2F reporter RNA transcripts; actives raise or lower the signal. The procedure, abridged: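 Endogenous E2F1 activity read through cis-promoter reporter units transfected into HepG2. After 24 h compound treatment, reporter mRNA measured by RT-PCR, HpaI digestion and capillary electrophoresis. Bidirectional fit versus DMSO.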

Assay [19] concerns the target Bile acid receptor (Homo sapiens) (UniProt Q96RI1). The assay is described as follows: ATG_IR1_CIS: Attagene CIS-FACTORIAL HepG2 Assay for human Nuclear Receptor Subfamily 1 Group H Member 4 (NR1H4), IR1 submotif (AID 2282946). The note with it: IR1 reporter transcription, actives raise or lower the signal. In a few lines: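 HepG2 cells transiently transfected with multiple cis-promoter-driven reporter units to measure endogenous transcription factor activity; 24 h exposure. Reporter mRNA read by RT-PCR, FAM labelling, HpaI digestion and capillary electrophoresis. Bidirectional fit versus DMSO.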

Assay [20] in a line: ATG_ERE_CIS: Attagene CIS-FACTORIAL HepG2 Assay for Estrogen Response Element (ERE) (AID 2282940). The note with it: HepG2 ERE cis-reporter, Attagene RNA transcript; actives raise or lower the signal. In a few lines:
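HepG2, transient cis-reporter units, 24 h exposure. RNA isolated, oligo(dT) RT, reporter-specific PCR, FAM extension, HpaI cut, CE detection. Gain/loss-of-signal vs DMSO.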

The term AC50 denotes the midpoint of the concentration-response curve, whichever way the signal moves.

The structures appear in SMILES notation. Values joined by “and” are separate entries in the source; they are usually repeats but may differ in a detail not shown here. Equal entries are not always repeated. Active and inactive are the calls of the source. Rule for the calls: active = hit-call score of the fitted dose curve at least 0.9, where 1 is the maximum; inactive = score below 0.9.

Sequence of Hepatocyte nuclear factor 3-beta (Homo sapiens) (Q9Y261 whole entry, looked up): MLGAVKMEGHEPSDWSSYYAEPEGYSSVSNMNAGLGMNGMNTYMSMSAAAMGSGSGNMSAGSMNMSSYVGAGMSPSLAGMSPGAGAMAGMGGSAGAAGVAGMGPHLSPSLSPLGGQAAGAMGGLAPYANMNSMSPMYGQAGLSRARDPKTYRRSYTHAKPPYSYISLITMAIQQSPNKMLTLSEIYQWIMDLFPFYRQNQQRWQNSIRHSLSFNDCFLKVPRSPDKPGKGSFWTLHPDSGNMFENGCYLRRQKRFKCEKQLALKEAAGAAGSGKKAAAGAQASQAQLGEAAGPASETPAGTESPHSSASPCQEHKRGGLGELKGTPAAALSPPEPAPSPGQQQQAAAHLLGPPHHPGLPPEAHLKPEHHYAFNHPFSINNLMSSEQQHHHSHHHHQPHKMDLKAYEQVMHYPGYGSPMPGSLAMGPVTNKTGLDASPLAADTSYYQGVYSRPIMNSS
Sequence of Transcription factor E2F1 (Homo sapiens) (Q01094 whole entry, looked up): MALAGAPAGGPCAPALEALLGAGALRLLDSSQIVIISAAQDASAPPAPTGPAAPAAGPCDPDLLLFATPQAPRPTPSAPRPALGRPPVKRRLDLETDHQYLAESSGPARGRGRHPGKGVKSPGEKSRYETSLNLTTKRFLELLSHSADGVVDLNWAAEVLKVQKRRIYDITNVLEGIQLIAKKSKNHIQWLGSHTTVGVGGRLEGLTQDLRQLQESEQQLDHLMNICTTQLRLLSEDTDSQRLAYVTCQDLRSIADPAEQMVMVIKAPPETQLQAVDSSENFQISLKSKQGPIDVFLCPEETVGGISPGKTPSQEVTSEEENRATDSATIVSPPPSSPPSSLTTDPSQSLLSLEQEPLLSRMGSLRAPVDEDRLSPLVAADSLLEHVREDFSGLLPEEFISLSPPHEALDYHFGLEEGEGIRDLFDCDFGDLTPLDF
Sequence of Aryl hydrocarbon receptor (Homo sapiens) (P35869 whole entry, looked up): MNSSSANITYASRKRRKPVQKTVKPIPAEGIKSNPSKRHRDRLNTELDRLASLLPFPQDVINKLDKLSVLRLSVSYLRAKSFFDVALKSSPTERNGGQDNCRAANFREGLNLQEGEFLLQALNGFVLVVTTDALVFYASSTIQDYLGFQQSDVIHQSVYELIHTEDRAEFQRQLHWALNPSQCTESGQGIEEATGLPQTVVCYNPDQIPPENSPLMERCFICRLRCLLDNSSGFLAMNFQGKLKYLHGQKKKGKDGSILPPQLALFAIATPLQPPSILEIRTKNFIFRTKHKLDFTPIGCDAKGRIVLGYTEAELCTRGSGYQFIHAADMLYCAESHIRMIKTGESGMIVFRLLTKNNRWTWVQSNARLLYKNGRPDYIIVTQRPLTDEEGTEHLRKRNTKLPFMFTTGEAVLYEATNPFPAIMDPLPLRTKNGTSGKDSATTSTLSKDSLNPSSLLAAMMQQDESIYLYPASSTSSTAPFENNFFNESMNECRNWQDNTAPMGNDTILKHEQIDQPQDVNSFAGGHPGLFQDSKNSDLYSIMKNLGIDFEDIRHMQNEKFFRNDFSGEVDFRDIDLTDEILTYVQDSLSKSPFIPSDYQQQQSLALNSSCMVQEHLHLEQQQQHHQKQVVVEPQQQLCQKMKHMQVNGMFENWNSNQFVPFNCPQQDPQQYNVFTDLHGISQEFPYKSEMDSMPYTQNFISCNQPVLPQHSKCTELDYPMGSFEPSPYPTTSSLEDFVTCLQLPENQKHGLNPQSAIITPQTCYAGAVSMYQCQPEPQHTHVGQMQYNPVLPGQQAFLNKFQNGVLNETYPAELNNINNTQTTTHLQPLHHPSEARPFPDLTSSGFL
Sequence of Retinoic acid receptor alpha (Homo sapiens) (P10276 whole entry, looked up): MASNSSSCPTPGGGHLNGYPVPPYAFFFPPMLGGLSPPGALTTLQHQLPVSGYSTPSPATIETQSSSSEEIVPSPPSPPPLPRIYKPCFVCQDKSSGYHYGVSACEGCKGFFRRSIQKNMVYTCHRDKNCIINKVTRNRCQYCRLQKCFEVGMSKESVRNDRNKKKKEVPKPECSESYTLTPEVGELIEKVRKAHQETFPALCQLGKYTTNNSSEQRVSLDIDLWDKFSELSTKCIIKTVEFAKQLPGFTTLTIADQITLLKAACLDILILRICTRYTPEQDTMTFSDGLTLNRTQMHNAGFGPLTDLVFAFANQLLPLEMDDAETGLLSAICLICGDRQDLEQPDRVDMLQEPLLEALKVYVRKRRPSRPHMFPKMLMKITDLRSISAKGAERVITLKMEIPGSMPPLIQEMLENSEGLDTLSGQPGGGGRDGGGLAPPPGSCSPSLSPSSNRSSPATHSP
Sequence of Bile acid receptor (Homo sapiens) (Q96RI1 whole entry, looked up): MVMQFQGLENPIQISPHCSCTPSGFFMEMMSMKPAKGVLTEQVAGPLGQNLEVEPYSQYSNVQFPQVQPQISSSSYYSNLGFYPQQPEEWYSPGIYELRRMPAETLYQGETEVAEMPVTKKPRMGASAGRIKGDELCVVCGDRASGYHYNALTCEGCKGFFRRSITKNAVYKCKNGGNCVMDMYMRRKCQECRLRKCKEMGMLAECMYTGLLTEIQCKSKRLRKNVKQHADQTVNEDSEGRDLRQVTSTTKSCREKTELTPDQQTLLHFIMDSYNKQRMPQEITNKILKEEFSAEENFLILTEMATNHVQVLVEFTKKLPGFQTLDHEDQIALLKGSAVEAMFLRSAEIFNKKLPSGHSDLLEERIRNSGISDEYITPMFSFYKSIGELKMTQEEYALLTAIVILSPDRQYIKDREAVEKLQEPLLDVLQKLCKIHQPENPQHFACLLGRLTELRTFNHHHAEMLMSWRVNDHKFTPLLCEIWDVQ

Take `Cc1cc(Cl)ccc1N`: the molecule was classed as inactive in assay [1], in assay [3], in assay [4], in [5], in assay [6] and in assay [7]. Besides, the molecule was called inactive in [8], in [9], in assay [10], in assay [11], in assay [12] and in assay [13]. The call in assay [14], in [15], in assay [16] and in [17] was inactive. For the same molecule, in assay [2], the AC50 was 41.4 µM (active) and 33 µM (active).

Consider `CN(N=O)c1ccc([N+](=O)[O-])cc1`, for which the outcome in [1], in assay [3], in assay [4], in [5], in assay [18] and in [7] was inactive. For the same molecule, the result in [8], in [10], in assay [11], in assay [12], in assay [13] and in assay [14] was inactive. In addition, the molecule was classed as inactive in assay [15], in assay [19], in assay [16] and in [17]. In addition, the AC50 in assay [2] was 26.8 µM (active).

On to `CCCCN(CCCC)C(=S)[S-].CCCCN(CCCC)C(=S)[S-].[Ni+2]`, for which the outcome in assay [1], in [3], in assay [4], in [5], in [6] and in assay [18] was inactive. Moreover, the result in [7], in [8], in assay [9], in [10], in [20] and in assay [11] was inactive. For the same molecule, the outcome in [12], in assay [13], in assay [14], in assay [15], in [16] and in [17] was inactive.

In the case of `Oc1c(Cl)cc(Cl)cc1Cl`, the molecule was classed as inactive in assay [1], in assay [4], in assay [5], in assay [18], in [7] and in assay [8]. The call in assay [9], in assay [10], in assay [11], in assay [12], in [13] and in assay [14] was inactive. The molecule was called inactive in assay [15], in [16] and in assay [17]. Also, the AC50 in assay [2] was 62.3 µM (active).
